# Data as given in PubChem BioAssay AID1645882 (National Center for Advancing Translational Sciences (NCATS), 2021).
# In all, about 16,000 compounds went through this assay and about 120 (0.75%) were called active. Another 4% or so got no clear call; they are omitted. Calls follow the shape of the dose curve; as a rule, active = well fitted inhibition curve with a large enough effect; inconclusive = small, poorly fitted or top-dose-only effect; inactive = no such curve, though single readings can be large or run the other way. Only a selection was taken, and actives are over-represented in it overall. A structure can be active in one record and inactive in another.
# Molecular target: Rap guanine nucleotide exchange factor 3 (Homo sapiens) (UniProt O95398)
# Test: Validation qHTS for antagonist of cAMP-regulated guanine nucleotide exchange factor 3 (EPAC1); also: nearly all actives have a fitted effect of over 75% in size
# Conditions: EPAC1 Rap1B-BODIPY-GDP exchange, fluorescence; series mostly up to 150 µM; activity change, negative = inhibition: at the top concentration
# Text: Assay Provider (PI): Xiaodong Cheng Ph.D.
# The University of Texas Medical Branch, […], TX
# In multi-cellular eukaryotic organisms, the effects of cAMP are transduced by two ubiquitously-expressed intracellular cAMP receptors, the classic protein kinase A/cAMP-dependent protein kinase (PKA/cAPK) and the more recently discovered exchange protein directly activated by cAMP/cAMP-regulated guanine nucleotide exchange factor (EPAC/cAMP-GEF). Both PKA and EPAC are ubiquitously expressed in all tissues, and an increase in intracellular cAMP levels will lead to the activation of both PKA and EPAC. Therefore, careful dissections of the individual role and relative contribution of EPAC and PKA within the overall cAMP signaling in various model systems are critical for further elucidating the mechanism of cAMP signaling. To date no EPAC-specific antagonists and agonist, as well as isoform-specific agonists have been reported, and developing EPAC-specific pharmacological probes to determine the physiological functions that EPAC play in the overall cAMP-mediated signaling remains a major challenge within the research field. Furthermore, identified regulators of EPAC may lead to new mechanism-based therapeutic strategies specifically targeting the EPAC / cAMP-signaling components as EPAC has been implicated to play important roles in major human pathological conditions such as diabetes, heart disease, and cancer.
# This qHTS will be used to screen the Molecular Libraries Small Molecule Repository (MLSMR) as a concentration-titration series using the NCGC unique quantitative screening (qHTS) platform to find activators for EPAC1. In addition, this assay will also be used as a counterscreen for the EPAC2 qHTS. This fluorescent based assay is developed and validated for EPAC1 that measures exchange using EPAC effector Rap1 complex with BODIPY-GDP, a GDP analog with a tethered fluorophores. Activators are identified by monitoring the change in fluorescence signal as the exchanged free BODIPY-GDP has a reduced fluorescence compared to Rap1-bound BODIPY-GDP. Increase in signal (activation) is the desired outcome for the EPAC1 agonist while no activity in this assay is desired for the EPAC2 agonist counterscreen.
# [1] de Rooij, J., Zwartkruis, F. J., Verheijen, M. H., Cool, R. H., Nijman, S. M., Wittinghofer, A., and Bos, J.L. (1998) Nature 396, 474-477.
# Briefly, three uL of reagents (100 nM EPAC1, 250 nM RAP1B-BODIPY-GDP, 50 uM GDP) were dispensed into a 1536-well Greiner black solid-bottom medium binding assay plate. Controls and test compounds (23 nL) were transferred to the plate via a Kalypsys pin tool equipped with a 1536-pin array. The plates were centrifuged at 1,000 rpm for 15 seconds followed by 5 minute incubation at room temperature. The assay plates were read at 5 minute intervals for 30 minutes in the ViewLux plate reader using 480nm excitation and 540nm emission filters. The results were normalized to the […] positive control ATA and DMSO.
# Potency is read from the fitted curve at half-maximal effect.
# Chain of Rap guanine nucleotide exchange factor 3 (Homo sapiens) (O95398 whole entry, looked up): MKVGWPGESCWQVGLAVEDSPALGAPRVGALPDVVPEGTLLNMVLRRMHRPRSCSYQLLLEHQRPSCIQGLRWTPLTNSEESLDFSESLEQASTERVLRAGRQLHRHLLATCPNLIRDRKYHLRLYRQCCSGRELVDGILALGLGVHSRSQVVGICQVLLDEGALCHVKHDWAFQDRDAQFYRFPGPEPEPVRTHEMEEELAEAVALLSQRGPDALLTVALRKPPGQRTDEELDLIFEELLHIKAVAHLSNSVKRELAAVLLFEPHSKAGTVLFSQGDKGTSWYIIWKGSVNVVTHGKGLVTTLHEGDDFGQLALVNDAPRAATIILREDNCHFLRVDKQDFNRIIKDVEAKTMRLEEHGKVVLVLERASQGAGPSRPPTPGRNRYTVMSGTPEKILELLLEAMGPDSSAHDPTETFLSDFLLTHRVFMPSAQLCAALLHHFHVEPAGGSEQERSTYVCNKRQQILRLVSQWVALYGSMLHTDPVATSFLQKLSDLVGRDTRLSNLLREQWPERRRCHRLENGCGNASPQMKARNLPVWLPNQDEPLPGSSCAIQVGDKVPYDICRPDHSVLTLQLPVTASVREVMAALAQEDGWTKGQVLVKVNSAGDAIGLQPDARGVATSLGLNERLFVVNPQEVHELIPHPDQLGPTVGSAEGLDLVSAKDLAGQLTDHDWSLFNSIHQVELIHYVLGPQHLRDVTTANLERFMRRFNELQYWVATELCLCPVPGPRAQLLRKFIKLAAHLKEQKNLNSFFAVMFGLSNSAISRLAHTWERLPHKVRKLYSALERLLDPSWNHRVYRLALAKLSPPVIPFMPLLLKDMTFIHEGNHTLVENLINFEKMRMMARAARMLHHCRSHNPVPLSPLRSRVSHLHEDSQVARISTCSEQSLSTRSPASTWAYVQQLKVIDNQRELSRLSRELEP
Compound,"activity change, negative = inhibition",Potency
O=C1C(I)=CC(=C(c2cc(I)c(O)c(I)c2)c2ccccc2C(=O)O)C=C1I,–,39.8 µM (active)
CN[C@H]1C[C@@H](N)[C@H](O)[C@@H](O[C@@H]2O[C@H](CO)[C@H](O)[C@@H]3OC4(O[C@H]23)O[C@H](C(N)CO)[C@H](O)[C@H](O)[C@H]4O)[C@@H]1O (stereo not given in full),–,inactive
C[N+](C)(C)CCOC(=O)C(O)(c1ccccc1)c1ccccc1,9% (inactive),–
CCOCN(C(=O)CCl)c1c(C)cccc1CC,14.4% (inactive),–
Cl.Cl.Cl.Cl.Cl.Cl.N.N.N.N.NNNNN.NNNNN.O.O.[Ru].[Ru].[Ru],–,89.1 µM (active)
NC(=O)[C@H](Cc1ccccc1)NC(=O)[C@H](Cc1c[nH]c2ccccc12)NC(=O)[C@@H]1CCCN1C(=O)[C@@H](N)Cc1ccc(O)cc1,5.24% [at 15.3 µM] (inactive),–
O=[N+]([O-])c1cc(O)c(O)c([N+](=O)[O-])c1,–,79.4 µM (active) and inactive
COP(=S)(OC)Oc1ccc(S(N)(=O)=O)cc1,19.3% (inactive),–
O=c1oc2ccccc2c(O)c1Cc1c(O)c2ccccc2oc1=O,–,inactive
CC(C)(C)c1cc(O)ccc1O,–,inactive
O=S(=O)(O)C(F)(F)C(F)(F)C(F)(F)C(F)(F)C(F)(F)C(F)(F)C(F)(F)C(F)(F)F,–,35.5 µM (active)
CC(C)CCCC1(C)C=Cc2c(O)c3c(c(CCC(C)C)c2O1)OC12C(CC4CC1C(C)(C)OC2(CCC(C)C(=O)O)C4O)C3=O (stereo not given),–,70.8 µM (active)
CN(CCC(N)CC(=O)NC1C=CC(n2ccc(N)nc2=O)OC1C(=O)O)C(=N)N (stereo not given),-1.03% (inactive),–
O=c1ccc2cc(OC3OC(CO)C(O)C(O)C3O)c(O)cc2o1 (stereo not given),4.95% (inactive),–
CC(C)=CCCC1(C)C=Cc2c(O)c3c(c(CC=C(C)C)c2O1)OC12C(=CC4CC1C(C)(C)OC2(C/C=C(/C)C(=O)O)C4O)C3=O (stereo not given),–,63.1 µM (active)
CN(C)C1C(=O)C(C(N)=O)=C(O)[C@@]2(O)C(=O)C3=C(O)c4c(O)cccc4[C@](C)(O)C3C(O)C12 (stereo not given in full),2.85% (inactive),–
COc1c2c(c(CC=C(C)C)c3oc(=O)c(-c4ccc(O)cc4)c(O)c13)OC(C)(C)C=C2,-16.9% (inactive),–
CC(=O)Oc1c2c(c(CC=C(C)C)c3c1C(=O)C1=CC4CC5C(C)(C)OC(C/C=C(\C)C(=O)O)(C4=O)[C@]15O3)OC(C)(CCC=C(C)C)C=C2 (stereo not given in full),–,44.7 µM (active)
Nc1ccccc1C(=O)O,10.3% (inactive),–
N#CN,7.44% (inactive),–

Compound,"activity change, negative = inhibition",Potency
CCC(=O)O[C@H]1[C@@H](N2CCCCC2)C[C@H]2[C@@H]3CC[C@H]4C[C@H](OC(C)=O)[C@@H](N5CCCCC5)C[C@]4(C)[C@H]3CC[C@@]21C,13.2% (inactive),–
N#C/C(=C/c1ccc(O)c(O)c1)C(N)=S,2.58% [at 75.8 µM] (inactive),–
CC(=O)O.CC(=O)O.[Cd],-7.38% (inactive),–
N#C/C(=C\c1ccc(O)c(O)c1)C(N)=S,–,89.1 µM (active)
O[C@@H]1CCCC[C@@H]1N1CCC(c2ccccc2)CC1,6.71% (inactive),–
COc1cc(CC(C)N)cc(OC)c1OC (stereo not given),14.5% [at 320 µM] (inactive),–
CC(=O)OC1CC(OC(C)=O)[C@]2(C)C(CC(OC(C)=O)[C@]3(C)C2CC[C@@]2(C)C(c4ccoc4)C[C@H]4O[C@]432)C1(C)C (stereo not given in full),7.6% (inactive),–
O=C(N[C@H]1N=C(c2ccccc2F)c2cccc3c2N(CC3)C1=O)c1cc2ccccc2[nH]1,-25% (inactive),–
O=[N+]([O-])c1ccc(F)c([N+](=O)[O-])c1,2.44% (inactive),–
CC(Cc1ccc2c(c1)OCO2)NO (stereo not given),6.99% [at 320 µM] (inactive),–
COc1cc2c(cc1OC)[C@@H]1C(=O)c3ccc4oc(C(C)C)cc4c3OC1CO2 (stereo not given in full),3.72% (inactive),–
O=C1CC[C@@]2(O)C3Cc4ccc(O)c5c4C2(CCN3CC2CC2)[C@H]1O5 (stereo not given in full),2.27% [at 75.8 µM] (inactive),–
O=c1oc2ccccc2c(O)c1C(CC(O)c1ccc(-c2ccc(Br)cc2)cc1)c1ccccc1 (stereo not given),–,100 µM (active)
CC(CC(C#N)(c1ccccc1)c1ccccc1)N(C)C (stereo not given),12.7% [at 320 µM] (inactive),–
O=S(=O)(O)c1cc(O)ccc1O,16.6% [at 75.8 µM] (inactive),–
O=[N+]([O-])c1cc(I)c(O)c(I)c1,21.3% (inactive),–
CCOC(=O)[C@]12Cc3cc(OC)ccc3[C@H]1N(Cc1ccccc1)C(=O)c1cc(F)c(F)cc12,-17% (inactive),–
O=S(=O)(O)C(F)(F)C(F)(F)C(F)(F)C(F)(F)F,30.7% [at 320 µM] (inactive),–
CCOC(=O)C1(c2ccccc2)CCCN(C)CC1 (stereo not given),17.5% (inactive),–
CCC(C)C(=O)c1c(O)c(C)c2oc3c(C)c(O)c(C(=O)C(C)CC)c(O)c3c2c1O (stereo not given),-18% (inactive),–

Compound,"activity change, negative = inhibition",Potency
CN(C)CCc1c[nH]c2cccc(O)c12,41% [at 320 µM] (inactive),–
COC(=O)/C(C)=C\CC12OC(C)(C)C3CC(C=C4C(=O)c5c(OC)c6c(c(CC=C(C)C)c5OC431)OC(C)(CCC=C(C)C)C=C6)C2=O (stereo not given),5.89% (inactive),–
CNc1ccccc1C(=O)O,17.1% (inactive),–
CCc1cccc(C)c1N(C(=O)CCl)C(C)COC (stereo not given),1.24% (inactive),–
O=CN1CC2CC(C1)c1cccc(=O)n1C2 (stereo not given),18.2% (inactive),–
O=c1oc2ccccc2c(O)c1C(c1ccccc1O)c1c(O)c2ccccc2oc1=O,22% (inactive),–
O=[N+]([O-])c1ccc(O)c([N+](=O)[O-])c1,5.37% (inactive),–
O=C(Oc1ccccc1)N1CCC2(CC1)CCN(C(c1ccccc1)c1ccccc1)CC2,26.6% (inactive),–
CC1Cc2ccccc2CN1 (stereo not given),13.3% (inactive),–
O=C1C(Cl)=C(Cl)C(=O)C(Cl)=C1Cl,–,39.8 µM (active)
CC(C)=CCCC1(C)C=Cc2c(O)c3c(c(CC=C(C)C)c2O1)OC12C(=CC4CC1C(C)(C)OC2(C/C=C(/C)C(=O)O)C4=O)C3=O (stereo not given),–,50.1 µM (active)
Oc1cc2c(cc1O)[C@H]1c3ccccc3CN[C@H]1CC2,–,inactive
ClCCN(CCCl)/C(=C\c1ccccc1)c1ccnc2ccccc12,23.4% (inactive),–
N#CC(C#N)=Cc1ccc(O)c(O)c1,–,inactive
O=C1OC(c2ccc(O)c(S(=O)(=O)O)c2)(c2ccc(O)c(S(=O)(=O)O)c2)c2c(Br)c(Br)c(Br)c(Br)c21,–,14.1 µM (active)
CC(C)C1C(=O)N2CCC[C@H]2[C@]2(O)O[C@](NC(=O)[C@@H]3C=C4c5cccc6[nH]cc(c56)C[C@H]4N(C)C3)(C(C)C)C(=O)N12 (stereo not given in full),37.4% (inactive),–
CC(C)C[C@H]1C(=O)N2CCC[C@H]2[C@]2(O)O[C@](NC(=O)[C@@H]3C[C@@H]4c5cccc6[nH]cc(c56)C[C@H]4N(C)C3)(C(C)C)C(=O)N12,16.7% (inactive),–
CC[C@]1(O)CC(O[C@@H]2CC(N(C)C)C(O)C(C)O2)c2c(cc3c(c2O)C(=O)c2c(O)cccc2C3=O)C1C(=O)OC (stereo not given in full),2.61% (inactive),–
Cn1cccc1-c1cccnc1,38% (inactive),–
C[C@@]12CCC(O)C[C@H]1CCC1C2CC[C@]2(C)C(=O)CCC12 (stereo not given in full),17.4% (inactive),–
